Reference: PubChem BioAssay AID1851 (National Center for Advancing Translational Sciences (NCATS), 2009)
Screen size: about 16,000 compounds; about 5,800 (36%) were called active. About 23% were inconclusive and are not listed. Calls come from the whole dose curve; as a rule, active = well fitted curve in the direction sought with a large enough effect; inconclusive = small, poorly fitted or top-dose-only effect, or effect the other way; inactive = no such curve, though single readings can be large or run the other way. Some of the results follow.

Molecular target: Cytochrome P450 2C19 (Homo sapiens) (UniProt P33261)
Sequence (P33261 whole entry, looked up): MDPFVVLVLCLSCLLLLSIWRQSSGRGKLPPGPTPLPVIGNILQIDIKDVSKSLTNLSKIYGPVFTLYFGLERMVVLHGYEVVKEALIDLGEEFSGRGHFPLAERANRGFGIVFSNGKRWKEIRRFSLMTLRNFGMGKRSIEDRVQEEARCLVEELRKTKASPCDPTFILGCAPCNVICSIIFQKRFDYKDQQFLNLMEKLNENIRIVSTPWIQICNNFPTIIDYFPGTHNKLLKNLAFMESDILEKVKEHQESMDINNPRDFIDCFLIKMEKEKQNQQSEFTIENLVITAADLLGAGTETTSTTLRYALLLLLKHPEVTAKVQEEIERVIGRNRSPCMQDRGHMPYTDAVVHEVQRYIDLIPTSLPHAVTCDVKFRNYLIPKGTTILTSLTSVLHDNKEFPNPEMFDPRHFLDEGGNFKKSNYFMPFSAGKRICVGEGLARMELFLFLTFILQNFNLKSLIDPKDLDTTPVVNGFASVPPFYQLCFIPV
Test: Cytochrome panel assay with activity outcomes
Conditions: recombinant CYP, pro-luciferin dealkylation, luminescence, p450-cyp2c19; series mostly up to 57.1 µM
% is set by controls: 0 for no effect and ±100 for the full control effect.

| SMILES | activity, negative = inhibition | AC50 |
| --- | --- | --- |
| O=c1c(-c2cccc(F)c2)nc2cncnc2n1-c1ccccc1 |  | 15.8 µM (active) |
| O=C(O)CP(=O)(O)O |  | inactive |
| COc1ccc2cc3cc(C(=O)NCCCN4CCOCC4)oc3nc2c1 |  | inactive |
| FC(F)(F)c1nc2ccccc2nc1N/N=C/c1ccc(Cl)cc1 |  | 3.55 µM (active) |
| c1cncc(CNc2nc(-c3ccc4c(c3)OCO4)nc3ccccc23)c1 |  | 10 µM (active) |
| Nc1nc(-c2ccccc2)c(-c2ccccc2)s1 |  | 8.91 µM (active) |
| c1ccc2c(c1)ncn2-c1ncnc2sc3c(c12)CCCC3 |  | 8.91 µM (active) |
| Cc1c(NC(=O)CSc2nnc3c4ccccc4n(CCc4ccccc4)c3n2)c(=O)n(-c2ccccc2)n1C |  | 25.1 µM (active) |
| CCCC[C@@H]1C[C@H]1C(NC(=O)c1ccco1)c1ccc(-c2ccccc2)cc1 (stereo not given in full) |  | 25.1 µM (active) |
| CCCCc1c2ccccc2nc2[nH]c3ccccc3c12 |  | inactive |
| CCN(CC)CCNC(=O)c1ccc(Cl)c(S(=O)(=O)Nc2ccccc2OC)c1 |  | inactive |
| COC(=O)C/C=C\[C@@H](C)[C@@H](/C=N\O[C@@H](C)CN1CCCc2nc(C)c(C)cc21)OC | -26.4% [at 11.4 µM] (inactive) |  |
| Cc1noc(C)c1-c1cc(NCc2ccccc2)ncn1 |  | inactive |
| COc1cc(C)ccc1OCCCOc1ccccc1Br |  | 0.501 µM (active) |
| CC(C)=CC(=O)Nc1nnc(C(C)C)s1 |  | 25.1 µM (active) |
| COC(=O)C1=C(C)NC(C)=C([N+](=O)[O-])[C@H]1c1ccccc1C(F)(F)F |  | 0.158 µM (active) |
| CCC(=O)OCC(=O)[C@@]1(OC(=O)CC)[C@H](C)C[C@@H]2[C@H]3CCC4=CC(=O)C=C[C@]4(C)[C@]3(Cl)[C@@H](O)C[C@@]21C |  | inactive |
| COc1cc2nc(SCc3ccc(Cl)cc3Cl)n(Cc3cccs3)c(=N)c2cc1OC |  | 2.51 µM (active) |
| O=C(Cc1ccccc1)N/N=C/c1cc(Br)c(Br)o1 |  | 8.91 µM (active) |
| Cc1ccc(NC(=O)C2C3CCCC2C3c2ccccc2)cc1C (stereo not given) |  | inactive |
| CCn1c2ccccc2c2cc(/C=N/n3cn[nH]c3=S)ccc21 |  | 3.55 µM (active) |
| CN(C)CCN(Cc1ccc(Cl)cc1)c1ccccn1 |  | 6.31 µM (active) |
| CCCNC(=O)N1N=C(c2ccc(N)cc2)c2cc3c(cc2[C@H]1C)OCO3 |  | inactive |
| Cc1ccc(C)c(NC(=O)Cn2nnc(C(=O)NCc3cccs3)c2N)c1 |  | inactive |
| S=c1[nH]nc(C2CCCCC2)n1/N=C/c1cccs1 |  | 0.708 µM (active) |
| O=C(CN1C(=O)c2ccccc2C1=O)NCC(=O)OCC(=O)c1ccc(Br)cc1 |  | inactive |
| CC(C)(C)NS(=O)(=O)c1ccc(NS(=O)(=O)c2ccc(F)cc2)cc1 |  | inactive |
| N=c1n(CCN2CCOCC2)c2ccccc2n1CC(=O)c1ccc(Cl)c(Cl)c1 |  | 6.31 µM (active) |
| CC(=O)NN1C(=O)c2ccc(Oc3ccc([N+](=O)[O-])cc3)cc2C1=O |  | inactive |
| C/C=C\C1=C(CO)C(=O)C2O[C@]2(CC=C(C)C)C1=O (stereo not given in full) | -25.8% [at 11.4 µM] (inactive) |  |
